From PubChem BioAssay
Most compounds without a hit are left out; they make up all but 1.6% or so of the library.
KCNQ2 inh: rat KCNQ2 potassium channel inhibitors, primary screen, cell-based, CHO-K1, FluxOR thallium flux, B-score. AID 2156, 2009. 20 min; hits give low values. Potassium voltage-gated channel subfamily KQT member 2 (Rattus norvegicus), O88943. 310,000 compounds, 1.1% hits. B-score at 10 µM;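 active = fluorescence ratio B-score at most minus 3 library SDs, with starting brightness B-score within 2 library SDs, cut at about -5.5 in these data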
Target sequence (O88943 whole entry, looked up): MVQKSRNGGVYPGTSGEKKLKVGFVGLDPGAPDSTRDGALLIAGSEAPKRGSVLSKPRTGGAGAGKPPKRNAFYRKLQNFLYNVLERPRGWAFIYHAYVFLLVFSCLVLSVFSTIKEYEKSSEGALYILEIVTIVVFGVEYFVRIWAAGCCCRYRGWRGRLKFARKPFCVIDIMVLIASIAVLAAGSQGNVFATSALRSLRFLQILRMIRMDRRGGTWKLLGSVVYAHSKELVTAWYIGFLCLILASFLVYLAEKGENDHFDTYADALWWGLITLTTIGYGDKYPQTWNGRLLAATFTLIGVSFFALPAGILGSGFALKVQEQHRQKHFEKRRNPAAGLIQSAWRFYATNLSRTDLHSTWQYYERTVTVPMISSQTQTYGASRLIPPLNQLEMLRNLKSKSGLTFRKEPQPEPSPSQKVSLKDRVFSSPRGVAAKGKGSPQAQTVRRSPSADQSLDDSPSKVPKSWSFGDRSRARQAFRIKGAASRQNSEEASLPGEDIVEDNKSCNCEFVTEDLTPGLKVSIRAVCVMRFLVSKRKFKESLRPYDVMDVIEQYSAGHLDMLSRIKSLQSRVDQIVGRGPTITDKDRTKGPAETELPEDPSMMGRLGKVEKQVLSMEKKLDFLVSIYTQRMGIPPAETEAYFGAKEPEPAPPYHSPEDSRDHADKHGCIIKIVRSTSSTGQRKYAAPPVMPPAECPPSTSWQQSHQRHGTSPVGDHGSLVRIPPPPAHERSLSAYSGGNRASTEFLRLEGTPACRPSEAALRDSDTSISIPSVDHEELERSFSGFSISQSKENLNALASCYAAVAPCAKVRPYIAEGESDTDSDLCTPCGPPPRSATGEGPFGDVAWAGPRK
KCNQ2 pot: potentiators of rat KCNQ2 potassium channel; Potassium voltage-gated channel subfamily KQT member 2 (Rattus norvegicus), O88943; CHO-K1 KCNQ2, FluxOR thallium flux fluorescence; hits give high values; B-score at 10 µM; 310,000 compounds, 0.54% hits; AID 2239, 2010;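 active = fluorescence ratio B-score at least 3 SD of library B-scores, with initial fluorescence B-score within 3 of them, cut at about 5.3 in these data; same plate scores as AID 2156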;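 note: B-score of peak minus minimum over baseline fluorescence ratio after K+ and Tl+ stimulus; positive B-score means potentiation of KCNQ2 with more thallium influx and brighter signal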
KCNQ2 inh conf: rat KCNQ2 potassium channel inhibitors, confirmation, cell-based, thallium flux | activity change, negative = inhibition, % at 10 µM | shares compounds with KCNQ2 inh | KCNQ2-expressing cells, inhibition; hits give low values | 1,000 compounds, 57% hits;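 note: 0% = vehicle wells and values are ratio percent relative to vehicle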
KCNQ1 spec: human KCNQ1 channel inhibition, counter-screen for KCNQ2 inhibitor project, cell-based, FluxOR thallium flux; shares compounds with KCNQ2 inh; KCNQ1-expressing cells, FluxOR thallium flux fluorescence; hits give low values; activity change, negative = inhibition, % at 10 µM; 1,000 compounds, 15% hits;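 active = activity change at least 3 SD of negative controls below their mean in both duplicate wells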;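 note: CHO cells stably transfected with KCNQ1 and depolarized by potassium stimulus; peak minus minimum fluorescence over baseline after thallium addition; 0% = vehicle negative control and -100% = blank without thallium stimulus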
CHO Tl ctr: thallium flux change in parental CHO cells, counter-screen for KCNQ2 inhibitor project. activity change, % at 10 µM. 1,000 compounds, 14% hits. shares compounds with KCNQ2 inh. hits give low values;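 note: 0% = vehicle negative controls with stimulus buffer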
KCNQ2 patch conf: rat KCNQ2 channel inhibitors, confirmation, cell-based, automated patch clamp, single concentration | shares compounds with KCNQ2 inh | KCNQ2-expressing cells, automated patch clamp current | calls only at 10 µM | 550 compounds, 49% hits | AID 588531, 2011
* = called active by the depositor. Unless noted, the rule behind the calls is not given here.

How did COc1ccc(CC(=O)Nc2nc(C)cs2)cc1 do in these assays?
KCNQ2 inh: inactive

Results for CCOCCc1nnc(NC(=O)CN2C(=O)c3ccccc3C2=O)s1 ?
KCNQ2 inh: inactive

What do the screens show for `COc1cc(-c2csc(N3CCOCC3)n2)cc(OC)c1OC`?
KCNQ2 inh: inactive; KCNQ2 pot: 0.33

What do the screens show for `OCCN1CCN(CC(O)COc2ccc(Cl)cc2)CC1` (configuration not stated)?
KCNQ2 inh: inactive; KCNQ2 pot: 0.32

What do the screens show for `NC(=NCCc1c[nH]c2ccccc12)NS(=O)(=O)c1ccc(F)cc1`?
KCNQ2 inh: inactive; KCNQ2 pot: 0.95

Results for CC12CCC(=O)N1C(C(=O)Nc1ccc(Cl)c(Cl)c1)CS2 (configuration not stated) ?
KCNQ2 inh: inactive

Results for O=C(NCCn1cc(SCc2ccc(F)cc2)c2ccccc21)c1ccccc1F ?
KCNQ2 inh: -9.09*; KCNQ2 pot: -9.09; KCNQ2 inh conf: inactive; KCNQ1 spec: inactive; CHO Tl ctr: inactive

Results for Cc1ccccc1NC(=O)c1c2c(nc3ccccc13)CCC2 ?
KCNQ2 inh: -6.91*; KCNQ2 pot: -6.91; KCNQ2 inh conf: inactive; KCNQ1 spec: inactive; CHO Tl ctr: inactive

Results for O=C(Nc1ccccc1)N1N=C(c2ccc(F)cc2)CC1c1ccc(F)cc1 (configuration not stated) ?
KCNQ2 inh: -6.72*; KCNQ2 pot: -6.72; KCNQ2 inh conf: inactive; KCNQ1 spec: inactive; CHO Tl ctr: inactive

How did O=[N+]([O-])c1ccc(-c2csc(N3CCCCCC3)n2)cc1 do in these assays?
KCNQ2 inh: inactive

Results for CCc1ccc(C(C)NC(=O)C2(C)CC2(Br)Br)cc1 (configuration not stated) ?
KCNQ2 inh: inactive; KCNQ2 pot: 0.22

How did CN(C)S(=O)(=O)c1ccc(N2CCCC2)c(C(=O)NNC(=O)COc2ccc(Cl)cc2)c1 do in these assays?
KCNQ2 inh: -6.99*; KCNQ2 pot: -6.99; KCNQ2 inh conf: inactive; KCNQ1 spec: inactive; CHO Tl ctr: inactive

Results for CC12CN(Cc3ccccc3)CC(C)(CN(Cc3ccccc3)C1)C2=O ?
KCNQ2 inh: inactive; KCNQ2 pot: 0.67

Results for CCNc1nc(NC(C)C)nc(SCCOC(=O)c2ccccc2)n1 ?
KCNQ2 inh: inactive

What do the screens show for `CCc1ccc(N(CC)C(=O)c2ccc3c(Cl)c4c(nc3c2)CCC4)cc1`?
KCNQ2 inh: inactive

How did Cc1cccc(-n2nc3c(c2NC(=O)c2ccc(Br)o2)CSC3)c1 do in these assays?
KCNQ2 inh: -8.96*; KCNQ2 pot: -8.96; KCNQ2 inh conf: -27.5%*; KCNQ1 spec: inactive; CHO Tl ctr: inactive; KCNQ2 patch conf: inactive

What do the screens show for `CC(C)CCn1c(O)c(N=NC(=O)c2ccco2)c2ccccc21`?
KCNQ2 inh: inactive

What do the screens show for `Cc1onc(-c2ccccc2)c1C(=O)Nc1nc(-c2cc(F)ccc2F)cs1`?
KCNQ2 inh: inactive

What do the screens show for `CCc1nc(SCC(=O)Nc2cc(C)ccc2OC)c2c(C)c(C)sc2n1`?
KCNQ2 inh: -6.84*; KCNQ2 pot: -6.84; KCNQ2 inh conf: inactive; KCNQ1 spec: inactive; CHO Tl ctr: inactive

Results for COc1cc(CN(C)C(C)C(=O)Nc2ccc([N+](=O)[O-])cc2Cl)ccc1OC(F)F (configuration not stated) ?
KCNQ2 inh: inactive

How did CCOC(=O)N1CCN(CCC(=O)c2ccc(Br)cc2)CC1 do in these assays?
KCNQ2 inh: -7.14*; KCNQ2 pot: -7.14; KCNQ2 inh conf: inactive; KCNQ1 spec: inactive; CHO Tl ctr: inactive

What do the screens show for `CCn1c(-c2cc(-c3ccc(OC(C)C)cc3)nc3ccccc23)n[nH]c1=S`?
KCNQ2 inh: inactive

How did CC1CCN(C(=O)CC(NC(N)=O)c2ccccc2Cl)CC1 (configuration not stated) do in these assays?
KCNQ2 inh: inactive

Results for Cc1cccc(NC(=O)c2ccccc2OCC(=O)c2ccccc2)c1 ?
KCNQ2 inh: -8.23*; KCNQ2 pot: -8.23; KCNQ2 inh conf: inactive; KCNQ1 spec: inactive; CHO Tl ctr: inactive

How did CN(C)c1ccc(NC(=O)CSc2nc3ccccc3c(=O)n2CC2CCCO2)cc1 (configuration not stated) do in these assays?
KCNQ2 inh: inactive

How did Clc1cccc(Cl)c1/C=C/c1nc2ccccc2[nH]1 do in these assays?
KCNQ2 inh: -8.72*; KCNQ2 pot: -8.72; KCNQ2 inh conf: -35.5%*; KCNQ1 spec: -42.0%*; CHO Tl ctr: -29.5%*; KCNQ2 patch conf: inactive

How did CCOC(=O)C1(C)/C(=N/Nc2ccccc2OC)C(=O)C(=O)N1c1ccccc1 (configuration not stated) do in these assays?
KCNQ2 inh: inactive

Results for CCc1noc(C)c1C(=O)Nc1ccc(S(=O)(=O)N2CCCC(C)C2)cc1 (configuration not stated) ?
KCNQ2 inh: inactive; KCNQ2 pot: 1.33

How did Cc1ccc(C(c2nnnn2CCc2ccccc2)N2CCSCC2)cc1 (configuration not stated) do in these assays?
KCNQ2 inh: inactive; KCNQ2 pot: 0.78

Results for NNc1ccc(S(=O)(=O)N2CCCCC2)cn1 ?
KCNQ2 inh: inactive; KCNQ2 pot: 0.2

How did O=C(Nc1ccccc1N1CCN(C(=O)c2ccccc2)CC1)c1ccc(Cl)cc1 do in these assays?
KCNQ2 inh: inactive

How did CN(C)CCCNC(=O)c1ccc(-c2nc(-c3ccc(Cl)cc3)cs2)cc1 do in these assays?
KCNQ2 inh: -11.8*; KCNQ2 pot: -11.8; KCNQ2 inh conf: -22.0%*; KCNQ1 spec: inactive; CHO Tl ctr: inactive; KCNQ2 patch conf: inactive

How did Cc1ccc(S(=O)(=O)N(CC(=O)NCCC2=CCCCC2)Cc2ccccc2)cc1 do in these assays?
KCNQ2 inh: -10.8*; KCNQ2 pot: -10.8; KCNQ2 inh conf: -30.0%*; KCNQ1 spec: inactive; CHO Tl ctr: inactive; KCNQ2 patch conf: inactive

How did O=C(CSc1nncn1-c1cccnc1)Nc1ccccc1[N+](=O)[O-] do in these assays?
KCNQ2 inh: inactive; KCNQ2 pot: 0.51

Results for Clc1ccccc1OCc1nnc(-c2ccccc2Br)o1 ?
KCNQ2 inh: inactive

What do the screens show for `COc1ccc(-n2c(SCC3CNC(=O)O3)nnc2-c2ccc(Cl)cc2)cc1` (configuration not stated)?
KCNQ2 inh: inactive; KCNQ2 pot: 0.06

What do the screens show for `COc1ccccc1C(=O)NNC(=O)c1ccc(Cl)cc1`?
KCNQ2 inh: inactive; KCNQ2 pot: 0.04
